SMILES strings stand for the structures. The source made the active and inactive calls. Rule for the calls: active = hit-call score of the fitted dose curve at least 0.9, where 1 is the maximum; inactive = score below 0.9.

The AC50 is the concentration at which the activity in the assay is half-maximal.

Holding throughout (conditions): mRNA level, 48 h; actives raise or lower the signal
Read-out in test [1]: Insulin-like growth factor-binding protein 1 (IGFBP1), IGFBP1 (gene 3484)
Description: LTEA_HepaRG_IGFBP1: Life Technologies and Expression Analysis (LTEA) Assay for Insulin-like growth factor-binding protein 1 (IGFBP1) using HepaRG (AID 2283508). In outline:
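Read-out is qRT-PCR transcript level normalized to three housekeeping genes, fitted in both directions against 0.5% DMSO. Differentiated HepaRG cells received eight half-log concentrations (top 100 uM) in duplicate for 48 h in serum-free induction medium.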

Read-out in test [2]: Interleukin 6 (IL6), IL6 (gene 3569)
Description: LTEA_HepaRG_IL6: Life Technologies and Expression Analysis (LTEA) Assay for Interleukin 6 (IL6) using HepaRG (AID 2283509). In outline: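 Differentiated human HepaRG cells, plated 48 h then switched to serum-free induction medium, were exposed in duplicate for 48 h to eight half-log concentrations up to 100 uM in 0.5% DMSO. IL6 mRNA measured by qRT-PCR, normalized to ACTB/GAPDH/POLR2A.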

Read-out in test [3]: Interleukin 6 Receptor (IL6R), IL6R (gene 3570)
Description: LTEA_HepaRG_IL6R: Life Technologies and Expression Analysis (LTEA) Assay for Interleukin 6 Receptor (IL6R) using HepaRG (AID 2283510). The procedure, abridged: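 Concentration-response in human liver HepaRG cells: eight concentrations from 100 uM downward by half-logs, 48 h exposure, 0.5% DMSO vehicle. IL6R mRNA change measured by qRT-PCR and fitted in both directions relative to vehicle.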

Read-out in test [4]: Potassium channel subfamily K member 1 (KCNK1), KCNK1 (gene 3775)
Put plainly: LTEA_HepaRG_KCNK1: Life Technologies and Expression Analysis (LTEA) Assay for Potassium channel subfamily K member 1 (KCNK1) using HepaRG (AID 2283511). In outline:
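Differentiated human HepaRG cells in serum-free induction medium were exposed in duplicate for 48 h to 8 half-log concentrations up to 100 uM in 0.5% DMSO. KCNK1 mRNA was measured by TaqMan qRT-PCR, normalized to ACTB, GAPDH and POLR2A, and fitted bidirectionally versus DMSO.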

Read-out in test [5]: Keratin 19 (KRT19), KRT19 (gene 3880)
Description: LTEA_HepaRG_KRT19: Life Technologies and Expression Analysis (LTEA) Assay for Keratin 19 (KRT19) using HepaRG (AID 2283512). In outline: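 KRT19 transcript measured by TaqMan qRT-PCR, referenced to three housekeeping genes, after HepaRG cells received test chemicals for 48 h. Eight half-log concentrations, top 100 uM, 0.5% DMSO vehicle; increases and decreases both fitted.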

Read-out in test [6]: JUN Transcription Factor, JUN (gene 3725)
Put plainly: LTEA_HepaRG_JUN: Life Technologies and Expression Analysis (LTEA) Assay for JUN Transcription Factor using HepaRG (AID 2283513). In outline:
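Human HepaRG liver cells receive test chemicals in 0.5% DMSO for 48 h across an eight-point range topping at 100 uM. Expression changes in JUN are scored in both directions against the DMSO vehicle.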

Read-out in test [7]: Lipase C (LIPC), LIPC (gene 3990)
Description: LTEA_HepaRG_LIPC: Life Technologies and Expression Analysis (LTEA) Assay for Lipase C (LIPC) using HepaRG (AID 2283514). The procedure, abridged:
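Differentiated human HepaRG cells in serum-free induction medium were exposed in duplicate for 48 h to eight concentrations (top 100 uM, half-log steps, 0.5% DMSO). LIPC mRNA was quantified by TaqMan qRT-PCR, normalized to ACTB, GAPDH and POLR2A, with bidirectional fitting versus DMSO.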

Read-out in test [8]: Lipoprotein lipase (LPL), LPL (gene 4023)
Put plainly: LTEA_HepaRG_LPL: Life Technologies and Expression Analysis (LTEA) Assay for Lipoprotein lipase (LPL) using HepaRG (AID 2283515). In outline: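 Differentiated human HepaRG cells in serum-free induction medium were exposed in duplicate for 48 h to eight half-log concentrations (top 100 uM) in 0.5% DMSO. LPL mRNA was quantified by TaqMan qRT-PCR, normalized to ACTB, GAPDH and POLR2A.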

Read-out in test [9]: MicroRNA 122 (MIR122), gene 406906
Description: LTEA_HepaRG_MIR122: Life Technologies and Expression Analysis (LTEA) Assay for MicroRNA 122 (MIR122) using HepaRG (AID 2283516). Note: the transcript read is the microRNA miR-122. In outline:
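HepaRG, 48 h exposure, 8-pt half-log from 100 uM, 0.5% DMSO; TaqMan qRT-PCR; bidirectional fit vs DMSO.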

Read-out in test [10]: matrix metalloproteinase-10 (MMP10), MMP10 (gene 4319)
Put plainly: LTEA_HepaRG_MMP10: Life Technologies and Expression Analysis (LTEA) Assay for matrix metalloproteinase-10 (MMP10) using HepaRG (AID 2283517). In outline: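 HepaRG, collagen I, ~100,000 cells/well; serum-free induction medium; 48 h exposure, duplicate, 8-pt half-log to 100 uM, 0.5% DMSO. Readout: TaqMan qRT-PCR, normalized to ACTB/GAPDH/POLR2A; bidirectional fit vs DMSO.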

Read-out in the next test: MYC, MYC (gene 4609)
Put plainly: LTEA_HepaRG_MYC: Life Technologies and Expression Analysis (LTEA) Assay for MYC using HepaRG (AID 2283518). In outline:
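MYC transcript changes, up or down relative to 0.5% DMSO, from TaqMan qRT-PCR normalized to three housekeeping genes. Human HepaRG cultures received chemicals for 48 h at eight half-log concentrations up to 100 uM, in duplicate.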

Read-out in test [11]: matrix metalloproteinase-3 (MMP3), MMP3 (gene 4314)
Put plainly: LTEA_HepaRG_MMP3: Life Technologies and Expression Analysis (LTEA) Assay for matrix metalloproteinase-3 (MMP3) using HepaRG (AID 2283519). In outline:
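Differentiated human HepaRG cells, plated 48 h on collagen I, were exposed in duplicate for 48 h in serum-free induction medium to eight half-log concentrations up to 100 uM in 0.5% DMSO. MMP3 mRNA was quantified by TaqMan qRT-PCR, normalised to ACTB, GAPDH and POLR2A.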

Read-out in test [12]: Nuclear factor NF-kappa-B p105 subunit (Homo sapiens) (UniProt P19838)
Description: LTEA_HepaRG_NFKB1: Life Technologies and Expression Analysis (LTEA) Assay for Nuclear Factor Kappa B Subunit 1 (NFKB1) using HepaRG (AID 2283521).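 Note: TaqMan qRT-PCR transcript normalised to ACTB GAPDH and POLR2A housekeeping genes.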 The procedure, abridged:
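HepaRG, 48 h exposure; 8-pt half-log series from 100 uM in 0.5% DMSO; duplicates. Readout: NFKB1 mRNA by qRT-PCR (Fluidigm arrays), housekeeping-normalized. Gain/loss fit vs DMSO baseline.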

Read-out in test [13]: Protein phosphatase 2A (PPP2R4), PTPA (gene 5524)
Put plainly: LTEA_HepaRG_PPP2R4: Life Technologies and Expression Analysis (LTEA) Assay for Protein phosphatase 2A (PPP2R4) using HepaRG (AID 2283522). The procedure, abridged:
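Gene-expression endpoint in HepaRG hepatic cells: 48 h treatment across eight half-log concentrations up to 100 uM in 0.5% DMSO. PPP2R4 mRNA by qRT-PCR, normalized to three endogenous control genes.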

Read-out in test [14]: Phosphatase and tensin (PTEN), PTEN (gene 5728)
Put plainly: LTEA_HepaRG_PTEN: Life Technologies and Expression Analysis (LTEA) Assay for Phosphatase and tensin (PTEN) using HepaRG (AID 2283523). The procedure, abridged:
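Differentiated human HepaRG cells, plated 48 h then switched to serum-free induction medium, were exposed in duplicate for 48 h to eight half-log concentrations up to 100 uM in 0.5% DMSO. PTEN mRNA measured by TaqMan qRT-PCR, normalized to ACTB/GAPDH/POLR2A, bidirectional fit versus DMSO.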

Read-out in test [15]: solute carrier (SLC22A1), SLC22A1 (gene 6580)
Description: LTEA_HepaRG_SLC22A1: Life Technologies and Expression Analysis (LTEA) Assay for solute carrier (SLC22A1) using HepaRG (AID 2283524). In outline: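 Human HepaRG cells were plated 48 h, switched to serum-free induction medium, then exposed in duplicate for 48 h to 8-point half-log series from 100 uM in 0.5% DMSO. SLC22A1 mRNA measured by qRT-PCR, normalized to ACTB/GAPDH/POLR2A, fitted bidirectionally versus DMSO.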

Read-out in test [16]: Pyruvate Dehydrogenase Kinase 4 (PDK4), PDK4 (gene 5166)
Put plainly: LTEA_HepaRG_PDK4: Life Technologies and Expression Analysis (LTEA) Assay for Pyruvate Dehydrogenase Kinase 4 (PDK4) using HepaRG (AID 2283525). The procedure, abridged:
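Differentiated human HepaRG cells, pre-cultured 48 h, were exposed in duplicate for 48 h in serum-free induction medium to eight half-log concentrations up to 100 uM in 0.5% DMSO. PDK4 mRNA was quantified by qRT-PCR, normalized to ACTB, GAPDH and POLR2A, bidirectional fitting versus DMSO.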

Read-out in test [17]: NAD(P)H dehydrogenase [quinone] 1 (NQO1), NQO1 (gene 1728)
Put plainly: LTEA_HepaRG_NQO1: Life Technologies and Expression Analysis (LTEA) Assay for NAD(P)H dehydrogenase [quinone] 1 (NQO1) using HepaRG (AID 2283526). In outline:
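Human HepaRG hepatic cells received chemicals for 48 h in serum-free induction medium with 0.5% DMSO, up to 100 uM. Expression was assessed by TaqMan qRT-PCR against housekeeping controls and fitted bidirectionally against DMSO.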

Read-out in test [18]: Nuclear factor erythroid 2-related factor 2 (Homo sapiens) (UniProt Q16236)
Description: LTEA_HepaRG_NFE2L2: Life Technologies and Expression Analysis (LTEA) Assay for Nuclear factor erythroid 2-related factor 2 (NFE2L2) Transcription Factor using HepaRG (AID 2283527). In outline: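 Differentiated human HepaRG cells in serum-free induction medium were exposed for 48 h to eight concentrations (top 100 uM, half-log dilutions, 0.5% DMSO), in duplicate. NFE2L2 mRNA was quantified by TaqMan qRT-PCR, normalized to ACTB, GAPDH and POLR2A, with bidirectional fitting versus DMSO.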

Read-out in test [19]: Paternally Expressed 10 (PEG10), PEG10 (gene 23089)
Put plainly: LTEA_HepaRG_PEG10: Life Technologies and Expression Analysis (LTEA) Assay for Paternally Expressed 10 (PEG10) using HepaRG (AID 2283520).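 Note: PEG10 transcript by qRT-PCR normalised to ACTB GAPDH and POLR2A.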 In outline:
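Chemicals tested on HepaRG cells for 48 h, highest concentration 100 uM. PEG10 expression assessed by qRT-PCR relative to DMSO control.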

Sequence of Nuclear factor NF-kappa-B p105 subunit (Homo sapiens) (P19838 whole entry, looked up): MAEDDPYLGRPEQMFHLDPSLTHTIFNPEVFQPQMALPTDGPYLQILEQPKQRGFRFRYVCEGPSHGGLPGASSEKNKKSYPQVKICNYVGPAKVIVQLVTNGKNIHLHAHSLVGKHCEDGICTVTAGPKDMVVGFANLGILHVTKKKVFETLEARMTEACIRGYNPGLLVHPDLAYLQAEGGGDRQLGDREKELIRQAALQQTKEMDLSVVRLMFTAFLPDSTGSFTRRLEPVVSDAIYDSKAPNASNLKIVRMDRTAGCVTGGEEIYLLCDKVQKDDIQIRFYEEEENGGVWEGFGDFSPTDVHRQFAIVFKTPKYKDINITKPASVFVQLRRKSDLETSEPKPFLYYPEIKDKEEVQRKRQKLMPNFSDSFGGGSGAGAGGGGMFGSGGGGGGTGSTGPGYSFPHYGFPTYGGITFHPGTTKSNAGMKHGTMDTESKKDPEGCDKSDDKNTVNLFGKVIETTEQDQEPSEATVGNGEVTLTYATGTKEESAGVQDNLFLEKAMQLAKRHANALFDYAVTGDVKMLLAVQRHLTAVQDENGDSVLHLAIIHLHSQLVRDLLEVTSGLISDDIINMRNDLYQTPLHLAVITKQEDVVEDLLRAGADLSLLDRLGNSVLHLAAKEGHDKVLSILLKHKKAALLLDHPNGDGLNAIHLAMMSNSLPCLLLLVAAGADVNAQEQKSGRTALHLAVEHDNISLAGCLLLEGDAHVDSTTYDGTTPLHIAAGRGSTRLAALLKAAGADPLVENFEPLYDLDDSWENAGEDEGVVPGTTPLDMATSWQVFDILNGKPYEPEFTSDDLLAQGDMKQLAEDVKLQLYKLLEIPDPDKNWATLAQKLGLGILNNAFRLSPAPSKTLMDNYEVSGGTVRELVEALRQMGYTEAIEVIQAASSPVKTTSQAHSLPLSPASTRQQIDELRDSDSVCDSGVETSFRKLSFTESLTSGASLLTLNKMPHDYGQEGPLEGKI
Sequence of Nuclear factor erythroid 2-related factor 2 (Homo sapiens) (Q16236 whole entry, looked up): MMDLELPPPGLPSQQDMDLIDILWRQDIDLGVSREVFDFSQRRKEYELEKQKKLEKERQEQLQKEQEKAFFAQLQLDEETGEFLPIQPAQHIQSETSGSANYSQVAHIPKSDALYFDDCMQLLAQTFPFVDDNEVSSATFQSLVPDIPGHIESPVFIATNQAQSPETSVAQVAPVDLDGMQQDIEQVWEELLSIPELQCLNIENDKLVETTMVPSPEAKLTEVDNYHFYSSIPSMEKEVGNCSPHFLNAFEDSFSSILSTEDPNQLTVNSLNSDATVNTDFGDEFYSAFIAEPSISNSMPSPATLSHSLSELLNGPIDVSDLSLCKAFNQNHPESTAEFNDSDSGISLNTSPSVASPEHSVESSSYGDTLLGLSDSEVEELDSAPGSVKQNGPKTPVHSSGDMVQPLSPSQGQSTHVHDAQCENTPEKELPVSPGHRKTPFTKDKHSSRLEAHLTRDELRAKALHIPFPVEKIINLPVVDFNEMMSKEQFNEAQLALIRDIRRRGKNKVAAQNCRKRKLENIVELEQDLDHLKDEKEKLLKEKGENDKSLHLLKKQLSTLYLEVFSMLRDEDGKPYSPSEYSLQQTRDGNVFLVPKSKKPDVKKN

Consider `CO/C=C(/C(=O)OC)c1ccccc1COc1cccc(C(F)(F)F)n1`, for which the AC50 in test [1] was 8.19 µM (active); in [2] it was 9.02 µM (active); in test [4] it was 27.8 µM (active); in [5] it was 12.4 µM (active); in [6], 50 µM (active); in [7], 22.6 µM (active). Further, the AC50 in [8] was 9.42 µM (active); in [9], 6.86 µM (active); in [10], 12.6 µM (active); with MYC, MYC (gene 4609), 9.71 µM (active); in test [11], 23.9 µM (active); in [15] it was 5.3 µM (active). For the same compound, the AC50 in test [18] is 21.6 µM (active). The result in test [3], in [12], in test [13], in [14], in test [16] and in test [17] was inactive.
In the case of `CCC(C)(CC)c1cc(NC(=O)c2c(OC)cccc2OC)on1`, the AC50 in [1] is 50 µM (active); with MYC, MYC (gene 4609), 25.7 µM (active); in [19] it was 14.2 µM (active); in test [15], 34.6 µM (active); in test [18], 14.9 µM (active). Moreover, the compound was classed as inactive in [2], in test [3], in [4], in test [6], in test [7] and in test [8]. Besides, the result in [9], in [10], in test [11], in test [12], in [13] and in test [14] was inactive. Also, the result in test [16] and in [17] was inactive.

The values are drawn from PubChem BioAssay (EPA / NIEHS).
